Calls of active or inactive are those of the source.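 The calls were made as follows: active = inhibition above the hit cutoff set in the earlier primary screen (cut at about 27% in these data); inactive = the rest.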
These compounds were tested against Protein phosphatase methylesterase 1 (Homo sapiens) (UniProt Q9Y570) (assay: PME-1 inhibitor activity retest, confirmation, biochemical, fluorescence polarization, FP-Rh probe, triplicate (AID 2171;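 also: 0% = enzyme with DMSO and 100% = wells lacking PME-1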)). Conditions: recombinant PME-1, FP-Rh probe fluorescence polarization; at 5.9 µM; stronger effect = higher value.
Chain of Protein phosphatase methylesterase 1 (Homo sapiens) (Q9Y570 whole entry, looked up): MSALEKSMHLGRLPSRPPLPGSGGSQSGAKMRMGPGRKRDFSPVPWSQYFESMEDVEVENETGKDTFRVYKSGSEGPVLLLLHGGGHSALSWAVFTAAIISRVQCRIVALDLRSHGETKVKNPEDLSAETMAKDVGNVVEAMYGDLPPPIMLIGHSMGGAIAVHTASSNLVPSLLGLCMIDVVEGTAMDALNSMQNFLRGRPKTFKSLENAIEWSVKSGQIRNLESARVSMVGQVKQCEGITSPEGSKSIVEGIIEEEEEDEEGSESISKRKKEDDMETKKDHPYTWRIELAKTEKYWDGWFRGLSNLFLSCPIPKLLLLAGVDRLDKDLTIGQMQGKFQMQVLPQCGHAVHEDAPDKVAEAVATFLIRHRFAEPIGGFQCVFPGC
In the case of CCCC(=Nc1ccc(N)cc1)C1=C(O)C(C(=O)OC)C(C)(C)CC1=O (stereo not given), the inhibition is reported as 4.48% (inactive).
In the case of Brc1csc(/C=N/Nc2nc3ccccc3s2)c1, the inhibition is reported as 45.3% (active).
COc1ccc(/C=N/NC(=O)c2cc3cc(OC)c(OC)cc3[nH]2)cc1 was tested, and the inhibition was 8.04% (inactive).
N#C/C(=C(\O)c1cc(Cl)sc1Cl)c1nc2ccccc2[nH]1 was tested, and the inhibition was 21.8% (inactive).
For CC1=NC(=O)C(N=Nc2cccc(O)c2)N1c1ccccc1 (stereo not given), the inhibition was 24.1% (inactive).
With Cc1ncc(CO)c(/C=N/NC(=S)Nc2ccc(Cl)c(Cl)c2)c1O the inhibition was 6.06% (inactive).
With COc1ccc(-c2nc(-c3cccs3)c(-c3cccs3)[nH]2)cc1O the inhibition was 39.6% (active).
In the case of Cc1ccc(-c2csc(-c3c[nH]c4ccccc34)n2)cc1, the inhibition is reported as 11.1% (inactive).
In the case of COc1ccc2oc(C(=O)OCC(=O)N3CCN(S(=O)(=O)c4ccc(C)cc4)CC3)c(C)c2c1, the inhibition is reported as 17.9% (inactive).
With O=C(CCCSc1ccccc1)Nc1nc(-c2ccco2)c(-c2ccco2)s1 the inhibition was 6.79% (inactive).
In the case of COc1ccc2cc3c(N)c(C(=O)NCc4ccco4)sc3nc2c1, the inhibition is reported as 39.8% (active).
For Cc1ccc2[nH]c(O)c(N=NC(=O)c3ccc(NS(=O)(=O)c4cccs4)cc3)c2c1, the inhibition was 45.9% (active).
In the case of COc1ccc(-c2csc(NC(=O)Nc3ccccc3)n2)cc1, the inhibition is reported as 25.6% (inactive).
In the case of N#Cc1cc2ccccc2nc1SCC(=O)Nc1ccccc1N1CCOCC1, the inhibition is reported as 20.3% (inactive).
In the case of O=C(c1sc2ccccc2c1Cl)N1CCN(c2ncccn2)CC1, the inhibition is reported as 24.4% (inactive).
Nc1c(C(=O)Nc2ccccc2)sc2nc(-c3ccco3)ccc12 was tested, and the inhibition was 59.5% (active).
With Oc1ccc(C2Nc3cccc4cccc(c34)N2)c(O)c1 the inhibition was 21.4% (inactive).
COc1ccc(CCn2c(N)c(C#N)c3nc4ccccc4nc32)cc1OC was tested, and the inhibition was 25.9% (inactive).
Nc1ccc(Nc2nc3ccccc3[nH]2)cc1 was tested, and the inhibition was 43.7% (active).
Nc1ccc(N2CCCCC2)c2nonc12 was tested, and the inhibition was 11.3% (inactive).
O=C(OCCOCCN=C1NS(=O)(=O)c2ccccc21)c1ccccc1Br was tested, and the inhibition was 5.54% (inactive).
For CC1Oc2ccccc2C=C1/C=N/Nc1ccc(C(=O)O)cc1 (stereo not given), the inhibition was 34.8% (active).
With COc1ccc(/C(C)=C2/SC(=S)N(CCC(=O)O)C2=O)cc1 the inhibition was 4.27% (inactive).
In the case of CCOC(=O)c1c(C)[nH]c(C)c1S(=O)(=O)N(C)CC(=O)Nc1cc(C)ccc1OC, the inhibition is reported as 24.4% (inactive).
In the case of Oc1[nH]c2ccccc2c1N=Nc1ncnc2c1oc1ccccc12, the inhibition is reported as 35% (active).
c1ccc2c(c1)OCCc1c-2[nH]c2ccccc12 was tested, and the inhibition was 21.9% (inactive).
Cc1[nH]c2ccccc2c1/C=N/Nc1nc(Nc2ccccc2)nc(N2CCOCC2)n1 was tested, and the inhibition was 34.2% (active).
In the case of CN(C)S(=O)(=O)c1ccc(-c2csc(N/N=C/c3ccc(O)cc3)n2)cc1, the inhibition is reported as 25% (inactive).
With COc1cc2c(cc1NC(=O)Nc1cccc(C)c1)oc1ccccc12 the inhibition was 12.2% (inactive).
For CC1=Nc2ccccc2/C1=C\c1sc(Nc2ccc(C)cc2)nc1O, the inhibition was 42.2% (active).
With O=c1[nH]c(C2CCCN(S(=O)(=O)c3ccccc3)C2)nc2c1nnn2Cc1ccccc1 (stereo not given) the inhibition was 22.6% (inactive).
For CCOC(=O)N1CC=C2C(C#N)=C(N)C(C#N)(C#N)[C@H](c3ccc(OC(C)C)c(OCC)c3)[C@H]2C1, the inhibition was 41.6% (active).
COc1ccccc1NC(=O)c1cc2ccc(O)cc2o/c1=N\O was tested, and the inhibition was 19.6% (inactive).
With CCN(CC)C(=O)CSc1nc2c(sc(=S)n2-c2ccccc2)c(=O)n1Cc1ccco1 the inhibition was 78.6% (active).
For Cc1cccc(C)c1NS(=O)(=O)c1ccc(NC(=O)c2ccc(Cl)c([N+](=O)[O-])c2)cc1, the inhibition was -96.3% (inactive).
For O=C(Nc1ccc(N2CCOCC2)cc1)Nc1ccc2nc(-c3ccco3)c(-c3ccco3)nc2c1, the inhibition was 39.5% (active).
With COc1ccc(NC(=O)Nc2nnc(N3CCCCC3C)s2)cc1OC (stereo not given) the inhibition was 43.7% (active).
In the case of Nc1c(N2CCCC2)cc(Cl)c2nonc12, the inhibition is reported as 18.8% (inactive).
O=C(N/N=C/c1c[nH]c2ccccc12)c1ccc([N+](=O)[O-])cc1Cl was tested, and the inhibition was 20.6% (inactive).
Cc1ccc(Cn2nnc3c(=O)[nH]c(C4CCN(S(=O)(=O)/C=C/c5ccccc5)CC4)nc32)cc1 was tested, and the inhibition was 23.8% (inactive).

— PubChem BioAssay
